Coupling enz: qHTS Assay for Inhibitors of Fructose-1,6-bisphosphate Aldolase from Giardia Lamblia: Coupling assay counterscreen | coupling enzyme system counterscreen, AmpLite Red fluorescence | AID 2472, 2010 | activity change, negative = inhibition, % at 58.2 µM, hits read low | hit rate 0.67% among 290,000; in the data active means activity change below about -30%
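Final compound at 57.5 uM, incubated 10 min at RT with coupling enzyme reagent (glyceraldehyde-3-phosphate), then 20 min with substrate and AmpLite Red detection. Fluorescence read at 525/598 nm; tests interference with the coupling assay, not aldolase inhibition.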
JMJD2E inh: qHTS Assay for Inhibitors of Human Jumonji Domain Containing 2E (JMJD2E). AID 2147, 2009. hit rate 1.6% among 230,000. Lysine-specific demethylase 4E (Homo sapiens), B2RXH2. JMJD2E catalytic domain, FDH-coupled NADH fluorescence (FDH is formaldehyde dehydrogenase). Potency, µM (top dose mostly 57.1 µM), inactives show top-dose activity change, negative = inhibition, usual class: inhibitors; active means well fitted inhibition curve with a large enough effect, not every such curve was filed as active; inconclusive means small, poorly fitted or top-dose-only effect, or another doubt; inactive means no such curve, though single readings can be large or run the other way;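 further: potency means the concentration at half of the fitted maximal effect; 0% = wells with enzyme and -100% = buffer wells without enzyme; nearly all actives have a fitted effect of over 50% in size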
Target sequence (B2RXH2 1-337 limits assumed): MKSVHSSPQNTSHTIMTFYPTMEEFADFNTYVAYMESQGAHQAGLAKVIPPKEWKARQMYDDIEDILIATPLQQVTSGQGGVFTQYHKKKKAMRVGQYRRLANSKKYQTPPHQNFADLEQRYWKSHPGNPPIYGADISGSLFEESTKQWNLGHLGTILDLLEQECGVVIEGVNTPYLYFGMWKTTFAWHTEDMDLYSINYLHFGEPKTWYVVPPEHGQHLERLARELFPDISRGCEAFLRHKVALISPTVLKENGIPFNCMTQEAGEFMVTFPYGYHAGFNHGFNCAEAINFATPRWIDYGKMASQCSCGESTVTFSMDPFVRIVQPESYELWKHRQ
Tau fluor counter: Counterscreen qHTS for Inhibitors of Tau Fibril Formation, Fluorescence Polarization | Potency, µM (series often up to 57.7 µM), for the others: at the top dose activity change, negative = decrease | tau K18 P301L Alexa594 fluorescence, heparin fibrillization | AID 1463, 2008 | hit rate 0.93% among 280,000; further: potency means the concentration at half of the fitted maximal effect; nearly all actives have a fitted effect of over 55% in size
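Human tau K18 P301L (15 uM unlabeled, 0.24 uM Alexa 594-labeled) in 100 mM sodium acetate pH 7 with 20 uM heparin, 6 hr at 37 C. ThT 30 uM added, 1 hr ambient; Alexa 594 FP and total fluorescence read at 555/632 nm.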
Tau fibril ThT: qHTS for Inhibitors of Tau Fibril Formation, Thioflavin T Binding | recombinant tau K18 P301L (four-repeat tau fragment), heparin-induced fibrillization, ThT fluorescence | Potency, µM (doses to about 57.4 µM), without a hit: at the top dose activity, negative = inhibition, most hits filed as inhibitors | AID 1460, 2008 | hit rate 2.1% among 270,000 | Microtubule-associated protein tau (Homo sapiens), P10636; further: potency means the concentration at half of the fitted maximal effect; nearly all actives have a fitted effect of over 55% in size
Target sequence (P10636 561-689 P618L limits assumed): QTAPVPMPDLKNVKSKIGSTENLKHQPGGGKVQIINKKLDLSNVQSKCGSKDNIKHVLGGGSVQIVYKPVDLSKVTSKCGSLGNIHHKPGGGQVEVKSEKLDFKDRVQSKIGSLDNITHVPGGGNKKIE
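Tau K18 P301L fragment (15 uM unlabeled plus 0.24 uM Alexa 594-labeled) in 100 mM sodium acetate pH 7 with compound, fibrillization induced by 20 uM heparin for 6 hr at 37 C. Thioflavin T (30 uM) added, fluorescence read after 1 hr (ex 450, em 510 nm).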
Tau fibril FP: qHTS for Inhibitors of Tau Fibril Formation, Fluorescence Polarization; Microtubule-associated protein tau (Homo sapiens), P10636; K18 P301L tau heparin fibrillization, Alexa594 FP, 6 h; Potency, µM (highest dose often 57.7 µM), without a hit: at the highest dose activity, negative = inhibition, hits mostly inhibitors; hit rate 0.39% among 280,000; further: potency means the concentration at half of the fitted maximal effect; nearly all actives have a fitted effect of over 55% in size
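Quantitative HTS format: compounds meet 15 uM recombinant K18 P301L tau and Alexa 594-tau tracer in 100 mM sodium acetate pH 7; 20 uM heparin triggers fibrillization at 37 C over 6 hr; FP gives the signal.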
Starred values were filed as active, the others as inactive; ? = inconclusive; nt = no result given; [ ] = another dose, or the depositor's remark. Rows were chosen to be rich in hits. Some 3% of all compounds tested hit in one or more screens of this group. Unless noted, the call rests on the fitted dose curve; in most records, active means well fitted curve in the direction sought with a large enough effect; inconclusive means small, poorly fitted or top-dose-only effect, or another doubt; inactive means no such curve, though single readings can be large; an effect the other way counts as inactive or inconclusive. Unless noted, on the % scale 0 is the no-effect control and ±100 the full control effect.

SMILES	Coupling enz	JMJD2E inh	Tau fluor counter	Tau fibril ThT	Tau fibril FP
CCN1/C(=C/c2cc[n+](C)cc2)C=Cc2cc(C)ccc21	-50*	?	11%	8.9µM*	-5%
COc1ccc(NC(=O)c2ccc(NCC3CCCO3)c([N+](=O)[O-])c2)cc1 (stereo unspecified)	-1	-2%	-22%	13µM*	6%
O=C(CSc1nc2ccc(Nc3nc(N4CCCC4)nc(N4CCCC4)n3)cc2s1)NCc1ccco1	-1	20µM*	-26%	nt	7%
CCN(C(=O)c1nn(C)c2c1CSc1ccccc1-2)c1cccc(C)c1	nt	nt	-5%	0%	-6%
Cc1ccc(-c2c(C(=O)N/N=C/c3cccc(Cl)c3)nnn2-c2nonc2N)cc1	-36*	nt	nt	nt	nt
COc1ccc(-c2csc(NNC3=NCCCCC3)n2)cc1	-2	-12%	-22%	25µM*	?
Cc1ccccc1C(=O)N1CCN(c2ccc(NC(=O)c3ccc4c(c3)OCO4)cc2)CC1	3	?	?	13µM*	7%
COc1cc(NC(=O)c2ccc([N+](=O)[O-])o2)ccc1NC(=O)c1ccco1	3	nt	nt	nt	nt
COC(=O)c1ccccc1NC(=O)c1ccc(-c2ccc(Br)cc2)o1	3	3.5µM*	-5%	-16%	-2%
Cc1sc2c(c1C)c(=O)n(Cc1ccccc1)c(=O)n2CC(=O)Nc1cccc(Cl)c1	nt	nt	-24%	?	32µM*
COc1ccccc1N=Cc1c(C)[nH]n(-c2ccc(C)cc2C)c1=O	-5	?	7%[2.34 µM]	-17%	-3%[2.34 µM]
CCNS(=O)(=O)c1ccc(NC(=O)Nc2ccc3c(c2)OCO3)cc1	1	nt	nt	nt	nt
O=S(=O)(CCC(F)=C(F)F)c1nnnn1C1CCCCC1	1	-6%	4%	-1%	?
Cc1ccccc1NC(=O)/C(C#N)=C\c1cc(C)n(-c2ccc(C(=O)O)cc2)c1C	-2	20µM*	-5%	nt	10%
CCN(CC)CCOC(=O)c1ccc(NC(=O)c2cc3c(=O)n(CC)c4ccccc4c3s2)cc1	nt	nt	-29%	?	?
N#CCC(=O)Nc1ccc(C(=O)OCC(=O)Nc2ccccc2Sc2ccccc2)cc1	-1	-24%	?	-15%	28µM*
O=[N+]([O-])/C(C(Cl)=C(Cl)Cl)=C(/Sc1ccccc1)N1CCCCC1	3	?	-27%	22µM*	?
O=C(NCCCn1ccnc1)c1noc2c1CCc1ccccc1-2	-44*	-3%	-17%	-19%	-9%
CN(C)c1ccc(-n2cc3c(=O)n(C)c(=O)n(C)c3c2)cc1	-5	?	-20%	2.8µM*	3%
COc1cc(O)c(C(C)=O)c(OC)c1	-1	2%	-20%	-3%	-7%
COc1cc(/C=C/c2nc3cc(Cl)ccc3c(=O)n2-c2ccc(C)cc2C)cc(OC)c1OC	nt	nt	0%	-5%	5%
N/C(=N\NC(=O)c1cccs1)c1cc2ccccc2oc1=O	2	-5%	-4%	?	-2%
Cc1nn(-c2ccccc2)c2sc(C(=O)Nc3cccc(Cl)c3)cc12	nt	nt	?	?	3.2µM*
COc1ccccc1/C=N/NC(=O)CC(=O)NCc1ccccc1	-54*	-4%	-3%	6%	-3%
O=C(N/N=C/c1cccnc1)c1cccc(NC(=O)c2cccc(Br)c2)c1	1	nt	nt	nt	nt
Cc1ccsc1/C=N/NC(=O)CSCc1ccc(Cl)cc1	-34*	-3%	-29%	-15%	-9%
Cc1ccc(NS(=O)(=O)c2ccc3c(c2)N(C)C(=O)CC(=O)N3C)cc1Cl	nt	nt	-4%	-6%	6%
CC(C)Cn1c2c(c(O)c(C(=O)Nc3ncccc3O)c1=O)CCCC2	-37*	?	-18%	?	0%
O=[N+]([O-])c1cccc(/C([O-])=C(/C(=S)Nc2cccc3ccccc23)[n+]2ccccc2)c1	-42*	-2%	12%	12%	1%

Screening data (PubChem BioAssay)
